Laboratory results published in the supplement of paper PMC10105736.

Legend:
Assay in all cases: MAPPIT interaction score (arbitrary units); higher = stronger binary interaction signal, active = hit call of the paper;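 active = MAPPIT score above the 99th percentile of random reference set scores in the same batch; inactive = at or below it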
Baldspot = conditions: MAPPIT configuration: N-C; pair source set: screen_4
Description: (§1)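 MAPPIT in HEK293T cells: Drosophila bait and prey ORFs (from the FlyBi ORF collection) were co-transfected in quadruplicate, with two wells stimulated by erythropoietin. Interaction-dependent JAK-STAT activation was read out with a STAT-responsive firefly luciferase reporter. Positive calls use the 99th percentile of random reference set (RRS) scores within each batch […]. Batches Dvs01 and Dvs02 used the N-N configuration and Dvs04 the N-C configuration. Pairs come from FlyBi screens, CuraGen, DPiM, Finley Y2H, Lit-BM-16, Lit-BS-16 and RRS.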

EMC5 = conditions: MAPPIT configuration: N-C; pair source set: screen_3
Description: as §1

Ude = conditions: MAPPIT configuration: N-C; pair source set: screen_3
Description: as §1

Bfc = conditions: MAPPIT configuration: N-C; pair source set: screen_4
Description: as §1

CG17376 = conditions: MAPPIT configuration: N-N; pair source set: screen_1
Description: as §1

CG42565 = conditions: MAPPIT configuration: N-C; pair source set: screen_4
Description: as §1

CG42688 = conditions: MAPPIT configuration: N-C; pair source set: screen_4
Description: as §1

aspr = conditions: MAPPIT configuration: N-N; pair source set: Curagen_low_conf
Description: as §1

fok = conditions: MAPPIT configuration: N-C; pair source set: screen_3
Description: as §1

Ass = conditions: MAPPIT configuration: N-N; pair source set: Curagen_high_conf
Description: as §1

Measured: MAPPIT interaction score
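Further: HEK293T cells with Epo stimulation, STAT-responsive firefly luciferase reporter, fold induction versus unstimulated cells divided by the larger fold induction of two negative controls lacking either bait or prey.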

B1: oxt (protein)
chain: MEQSVSARWLKRYRAFFLILLLIVAIQLFLAYKSLDIVGGGSGSGFDAAEAPASPPPPHAQARVQPPARTKLTAQQLGFQPECDILAREAISALQRAKTKDCREHIAQIACAIQAGRFYAPQLRSSCPAGNHTANVSLGCFKDEKDRRLLAGYYSSSKTSNSPAKCVELCLQSGYPYAGVQYGRECFCGYDPPPKASKLPDSSCNTKCLGNAKEICGGFYAMNIYETGIAKFTAQLAATTPSEETKRVRIAFLLTLNGRALRQVHRLLKALYAPEHVYYIHVDERQDYLYRKLLELESKFPNIRLARKRFSTIWGGASLLTMLLQCMEDLLQSNWHWDFVINLSESDFPVKTLDKLVDFLSANPGRNFVKGHGRETQKFIQKQGLDKTFVECDTHMWRIGDRKLPAGIQVDGGSDWVALSRPFVGYVTHPREDDELLQALLKLFRHTLLPAESFFHTVLRNTKHCTSYVDNNLHVTNWKRKQGCKCQYKHVVDWCGCSPNDFKPEDWPRLQATEQKSLFFARKFEPVINQAVLLQLEEWLYGPYTSEYANLHGYWQSLYHHEDVHGSGDDLARSIGDSVMRLSARQAKLYPLELIELTHYLHRDQYKGFLVRYRARGSTGKPLHLETRVRPTQQGKLARNARFSKRLRNFEVSTDFDQKEQIARNFGKLLGPQSDLLLSYTLQANADSGAASHSYNLTLLWIDPLGRLQDFNELHVEDSTSDVINHSKTLLKHPITPGIWTAKLIGRNSIYAQLKFLIAPLAYYKGYPLAKSSDAEALNAGLTVALPEDFEMPVEWQQHLQTDDEQFTMREESLAKGKMLGQELHSWIDGLVGQFFQLRESCVVEADSEVSLPLCSDAPWSSLAPDPKSDVDALLK
inactive: Baldspot 0.0528 | EMC5 -0.000675 | Ude 0.189

B2: disco (protein)
chain: MEHIMNPFMSPAYLLGHGPHSHQHVHSHLPSHPQPNAASPASSPGGSSGSGSGSAAGSGTGSGSSLKPRRWGSPPINLAGQFINPATGKKRVQCSICFKTFCDKGALKIHFSAVHLREMHKCTVEGCNMVFSSRRSRNRHSANPNPKLHSPHIRRKISPHDGRTAQQFPVFSPGTAAAAAAVAGRLPVAFPGLLPPPPPHHGHHPYVMFGGQAGLHGLGLLSTGCQDPDSGSVDNEQDADPEDDNDFVYVDMQANSSSPAASSEDQEEHERDNEQDEEMHCSLSLASSSSIAADEERAADQPLDFSLHKRRKSEQDREQEQEQEQEREREAEKEQEQDVESDKEHEPEQEHELEREKRSPSDAFSMDQLLGKRKRHDSTASSSACSTAAASSASSSSASASANPPQTSIKMDLDPDSDSAYMTSRRQMLPLPVLDLEEHHHLRLLQTQMFAAAAAAAATSQAPPTAFLPAGSPVDLAKDSPPMWSLLSEMYRSMLLKTQHQQYNHHHQLQQQHQQEQHHHLTLSHHHQEQHHHLGHHHMGHHHHHHHQHHQQQPQQQSPAATNAPISV
inactive: Bfc 1.54 | CG17376 0.354 | CG42565 2.57 | CG42688 2.18 | aspr -0.256 | fok 0.776

B3: Git (protein)
chain: MCFASSIIEAHRKLFIAPPDLDHSDPATPTISTRSKMPRGKSRLQTEVCGDCGAGDPSWASINRGILLCADCCSVHRSLGRHISIVKSLRQGNWEPSVLNFVNSLNAHGANSVWEHHLLDGSTNSTGGKHVPRWRKPTPKDALHPTKSDFIKAKHVNLTFVLKPSLQDDDDGNGSAGCLEQELSRQLHASVRTSNLETSLRFLVQGADPNYYHEDKLSTPLHMAAKFGQASQIEMLLIYGADVNALDGNGMTPLELARANNHNTIAERLLDAMYDVTDRIITFLGGKKPDHASGRHMIIPDANGADISEQLKIARGKLQLVPNKMFEELVMDLYDEVDRRECEAIWSTSTLNADHATVPFLPANPFLSATRNQGRQKLARFNRAEFTGLLTDVLVDAMRRQNMANLRPMDAPVAGHQSLQSLPYANNSMLLGSFEQGGHDPNLSDDEPIYDPVASDDDYAPVPPMAQQAIVHTPPRSANSHNEMETLRKQLNDYKSEINQLKNVVQMLSSENTQLKSKFSSASNNSVYDEPLRIDLSLSSPDTEHEPLSLPEGGTANGESGSSNDSSNQSTIKRPASMYERRLVPNVAKGNTDIRNTTSMYQMAGDGKPFGEEVKVRSDLVTRRLKELIRAMQPVPEDQKQSIAPHGELIRSAVTDLIALYANLPPNASDPSRETLKLLTRQNILIQHECENLQKAIEADDKQAIQKNTLEVRDCAFHIASAIKTLVLQFY
inactive: Ass -0.0648
